# Records with an inconclusive call do not appear. The source made the active and inactive calls. The call rests on the fitted dose curve; in most records, active means well fitted curve in either direction with a large enough effect; inconclusive means small, poorly fitted or top-dose-only effect; inactive means no such curve, though single readings can be large or run the other way.
# Target: Lysosomal alpha-glucosidase (Homo sapiens) (UniProt P10253)
# Experiment: Confirmation of Inhibitors and Activators of Human alpha-Glucosidase From Spleen Homogenate;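 on Potency: fluorescence of 4-methylumbelliferone released from a fluorogenic glucopyranoside substrate at pH 5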; on activity change, both directions: 0% is about no effect
# Details: alpha-glucosidase enzyme activity; series mostly up to 60.5 µM; activity change, both directions: at the top concentration
# Procedure, shortened: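 Compounds titrated against spleen-homogenate alpha-glucosidase, pH 5.0, 1 mM 4-MU-glucoside substrate, 37 C for 40 min. Fluorescence after pH 10 stop, normalised to no-enzyme and enzyme controls; Hill-equation AC50.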
# Potency means the concentration at half of the fitted maximal effect.
Compound,"activity change, both directions",Potency
CC(=O)c1ccc(N2CCN(S(=O)(=O)c3ccc4c(c3)OCC(=O)N4)CC2)cc1,-10.1% (inactive),
CCCN1CNc2c(c(=O)[nH]c(=S)n2CCc2ccccc2OC)C1,,44.7 µM (active)
COc1cc2cc(CN(Cc3nnnn3Cc3ccccc3)CC3CCCO3)c(=O)[nH]c2cc1OC (configuration not stated),2.42% [at 31.5 µM] (inactive),
O=C(CSc1ncc(C(F)(F)F)cc1Cl)N1CCN(S(=O)(=O)c2ccccc2)CC1,-25.3% (inactive),
CC(=O)c1ccc(N2CCN(S(=O)(=O)c3ccc4c(c3)CCCN4C(C)=O)CC2)cc1,1.99% (inactive),
O=c1[nH]cc(C#Cc2ccccc2)c2ncncc12,-10.9% (inactive),
CCc1sc(-c2cc3ccccc3oc2=O)nc1-c1ccccc1,11.7% (inactive),
O=S(=O)(c1cccnc1)N1CCOCC1,-4.01% (inactive),
COC(=O)c1cc(OC)c(OC)cc1NC(=O)CCCCCN1C(=O)CCC1=O,2.76% [at 31.5 µM] (inactive),
COc1cc(=O)[nH]c(=O)n1C(=O)Cc1ccccc1,2.38% [at 31.5 µM] (inactive),
C(=C\c1nccc2c1[nH]c1ccccc12)/c1ccc2c(c1)OCO2,26.5% (inactive),
CC(C)(C)OC(=O)NCCCC[C@H](NC(=O)c1[nH]cnc1C(=O)Nc1ccc(CNC(=O)OC(C)(C)C)cc1)C(=O)OC(C)(C)C,-7.24% (inactive),
Cc1ccccc1-n1c(N)cc(=O)[nH]c1=S,0.384% [at 31.5 µM] (inactive),
CN(C)C=Nc1nc2ccccc2nc1N1CCCC1,7.05% [at 31.5 µM] (inactive),
CCC(C)NC(=O)CCC(=O)Nc1ccc2nc(N3CCOCC3)cc(C)c2c1 (configuration not stated),20.8% [at 31.5 µM] (inactive),
O=c1oc2ccc(Br)cc2cc1-c1nc2c(s1)CCc1ccccc1-2,-7.86% (inactive),
Nc1cccc(S(=O)(=O)N2CCOCC2)c1,3.24% (inactive),
CCCN1CNc2c(c(=O)[nH]c(=S)n2CCc2cc(OC)ccc2OC)C1,,20 µM (active)
CCCCCCc1cc2cc(C(=O)NC)c(=N)oc2cc1O,63% (inactive),
COc1cc2c(cc1OC)-c1cc(OCc3ccccc3Cl)nc(=O)n1CC2,-3.52% [at 31.5 µM] (inactive),
COCCNS(=O)(=O)c1ccc2c(c1)n(C)c(=O)n2C,3.34% [at 31.5 µM] (inactive),
COc1cccc2cc(-c3nc(-c4ccccc4)c(C)s3)c(=O)oc12,-10.2% (inactive),

# Source: PubChem BioAssay AID2113 (National Center for Advancing Translational Sciences (NCATS), 2009)
